In PubChem BioAssay (Tox21) one finds Potency data, which are given here for seven molecules.

Assay [1] in a line: Nuclear factor erythroid 2-related factor 2/antioxidant responsive element (Nrf2/ARE) small molecule agonists: qHTS cell viability counter screen in human keratinocytes (AID 1919968; active = well fitted cell-killing curve with a large enough effect in the repeat runs; note: nearly all actives have a fitted effect of over 55% in size; note: potency is the fitted concentration of half-maximal effect). In short, it runs like this:
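Cells of the KeratinoSens line were plated at 1,500 per well and left for 5 h before compound transfer from DMSO stocks. After a 23 h incubation (37 C, 5% CO2), CellTiter-Fluor was added. Signal was taken as fluorescence intensity 1 h later.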

The nature of assay [2]: Nuclear factor erythroid 2-related factor 2/antioxidant responsive element (Nrf2/ARE) small molecule agonists: luciferase reporter gene qHTS assay in human keratinocytes (AID 1919969; note: nearly all actives have a fitted effect of over 35% in size; note: potency is the fitted concentration of half-maximal effect). (A reporter such as luciferase makes a cellular process visible.)
Assay [3] has as its target Gonadotropin-releasing hormone receptor (Homo sapiens) (UniProt P30968). Kind of assay: Human gonadotropin-releasing hormone receptor (GnRHR) small molecule agonists, calcium flux assay in GnRHR-HEK293 cells (AID 1920063). Note: nearly all actives have a fitted effect of over 35% in size. In a few lines:
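Compounds dissolved in DMSO are pin-transferred onto dye-loaded GnRHR-HEK293 cells, which were seeded 18 h before at 37 C/5% CO2. Calcium signal is read as fluorescence intensity at 1 s intervals for 3 min.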

Assay [4] is described as follows: G protein-coupled receptor (GPCR) small molecule agonists, calcium flux assay: HEK293 wild type cell line counter screen (AID 1920065). In a few lines:
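Tox21 10K compounds, 15 concentrations each in triplicate, pin-transferred in DMSO onto dye-loaded cells; kinetic read at 480/540 nm for 3 min, 1 s intervals.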
Background: Calcium flux is commonly read through the fluorescence of an indicator in the cells.

A short description of assay [5]: p53 small molecule agonists, cell-based qHTS assay with human liver microsomes (AID 1963577).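 Note: p53 response element beta-lactamase reporter cells with liver microsomes plus NADPH.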 In short, it runs like this: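 With metabolic activation: human liver microsomes (0.5 mg/mL final) plus NADPH (0.5 mg/mL final) added alongside compounds to p53RE-bla cells; 16 h 37 C exposure; beta-lactamase read by LiveBLAzer fluorescence.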
(In general: In qHTS, concentration-response curves come from the screen itself.)

Assay [6] is described as follows: p53 small molecule agonists, cell-based qHTS assay with rat liver microsomes (AID 1963578). In short, it runs like this: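 Metabolic activation by rat liver microsomes and NADPH, each 0.5 mg/mL final, added right after compounds to p53RE-bla reporter cells (4,000/well, plated 5 h earlier). 16 h at 37 C, then LiveBLAzer substrate for 2 h at room temperature in the dark; fluorescence read-out.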

A short description of assay [7]: p53 small molecule agonists, cell-based qHTS assay with human liver microsomes: qHTS cell viability counter screen (AID 1963579). Note: nearly all actives have a fitted effect of over 45% in size. Note: potency is the fitted concentration of half-maximal effect. In a few lines: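 Metabolic activation used human liver microsomes and NADPH, both 0.5 mg/mL final, over 16 hours at 37 C on p53RE-bla cells (4,000/well). Cytotoxicity measured by CellTiter-Glo luminescence, 30 min at room temperature.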

Assay [8] is described as follows: p53 small molecule agonists, cell-based qHTS assay with rat liver microsomes: qHTS cell viability counter screen (AID 1963580). Note: nearly all actives have a fitted effect of over 45% in size. Note: potency is the fitted concentration of half-maximal effect. In short, it runs like this:
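After the beta-lactamase ratio was read, CellTiter-Glo was added to the same wells and luminescence measured at 30 min; cells had been treated 16 h at 37 C with compounds, rat liver microsomes and NADPH (0.5 mg/mL final each).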

Assay [9] in a line: p53 small molecule agonists, cell-based qHTS assay (AID 1963582; active = well fitted activation curve with a large enough effect in the signal ratio in the repeat runs, not every such curve was filed as active; the % refers to the signal ratio). In short, it runs like this:
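16 h compound exposure (37 C) of p53 response element–bla cells, preceded by 5 h recovery at 37 C/5% CO2; read-out via LiveBLAzer B/G FRET substrate, 2 h RT, fluorescence intensity.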

For assay [10], the target named is 5-hydroxytryptamine receptor 2A (Homo sapiens) (UniProt P28223). The experiment in a line: 5-hydroxytryptamine receptor 2A (HTR2A) small molecule antagonists, cell-based qHTS assay (AID 1963586). Note: nearly all actives have a fitted effect of over 45% in size. Note: potency is the fitted concentration of half-maximal effect. In a few lines:
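CHO cells stably expressing human HTR2A were plated for 18 h at 37 C, then loaded with calcium dye for 1 h. Compounds were preincubated 5 min at room temperature before DOI (4 nM solution) was added. Kinetic fluorescence was read for 3 min.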

Assay [11] has the same target. Kind of assay: 5-hydroxytryptamine receptor 2A (HTR2A) small molecule agonists, cell-based qHTS assay (AID 1963587). Note: nearly all actives have a fitted effect of over 30% in size. Note: potency is the fitted concentration of half-maximal effect. In short, it runs like this: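 CHO cells stably expressing human HTR2A, plated 18 h, loaded with calcium dye 1 h at 37 C. Agonist mode: compounds added and intracellular calcium fluorescence recorded kinetically for 2 min at 1 sec intervals.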
For assay [12], the target named is Muscarinic acetylcholine receptor M1 (Homo sapiens) (UniProt P11229). The experiment in a line: Cholinergic receptor muscarinic 1 (CHRM1) small molecule antagonists, cell-based qHTS assay (AID 1963588). Note: nearly all actives have a fitted effect of over 40% in size. Note: potency is the fitted concentration of half-maximal effect. In a few lines:
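Compounds were tested at 15 concentrations in three independent runs. Dye-loaded CHRM1-CHO cells were exposed 5 min at room temperature before stimulation by acetylcholine added at 50nM. Intracellular calcium was read kinetically on FDSS for 3 min.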

Assay [13] has the same target. The experiment in a line: Cholinergic receptor muscarinic 1 (CHRM1) small molecule agonists, cell-based qHTS assay (AID 1963589). Note: nearly all actives have a fitted effect of over 35% in size. In a few lines: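 Homogeneous fluorescence calcium flux, agonist mode. Human M1-expressing CHO cells; compound dosed at 15 concentrations, three independent runs; signal sampled every 1 sec.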
The nature of assay [14]: cAMP Responsive Elements (CRE) small molecule agonists, cell-based qHTS assay (AID 1963590). In a few lines:
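HEK 293T cells stably bearing CRE-bla were plated at 2,000 cells per well and rested 18 h. Compounds, positive controls or DMSO were added for 3 h at 37 C. LiveBLAzer B/G substrate was then loaded for 2 h at room temperature.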

Assay [15] is described as follows: cAMP Responsive Elements (CRE) small molecule antagonists, cell-based qHTS assay (AID 1963591; active = well fitted inhibition curve with a large enough effect in the signal ratio in the repeat runs, not every such curve was filed as active; the % refers to the signal ratio). In short, it runs like this: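 First, CRE-bla HEK293T cells settled 18 h at 37 C. Next, compound and 0.25 uM final NKH477 were applied for 3 h. Last, LiveBLAzer B/G substrate was loaded for 2 h at room temperature.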
Assay [16] addresses Beta-2 adrenergic receptor (Homo sapiens) (UniProt P07550). The experiment in a line: Adrenergic beta2 receptor (ADRB2) small molecule antagonists, cell-based qHTS assay (AID 1963592). Note: series mostly up to about 92 µM; nearly all actives have a fitted effect of over 50% in size. In a few lines: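 Assay format: CHO-ADRB2 cells, 18-20hr seeding at 37C/5% CO2, then compound plus 1nM isoproterenol agonist mix for 0.5hr RT. Homogeneous time-resolved fluorescence cAMP detection after 1hr, expressed as 665/615 nm ratio.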

The target of assay [17] is D(2) dopamine receptor (Homo sapiens) (UniProt P14416). The experiment in a line: Dopamine D2 receptor (DRD2) small molecule agonists, cell-based qHTS assay (AID 1963594). Note: nearly all actives have a fitted effect of over 35% in size. In a few lines: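 HEK293 cells stably expressing human DRD2, pre-treated with PDE inhibitor Ro20-1724 (0.1 mM final) and compound 10 min at room temperature, then stimulated with NKH477 (200nM […]) for 30 min. cAMP read by HTRF (665/620 nm).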

A short description of assay [18]: p53 small molecule agonists, cell-based qHTS assay: qHTS cell viability counter screen (AID 1963581). Note: nearly all actives have a fitted effect of over 45% in size. In a few lines:
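ATP content measured by luminescence in HCT-116 p53RE-bla cells treated 16 h at 37 C, same wells as the reporter screen.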

For assay [19], the target named is D(2) dopamine receptor (Homo sapiens) (UniProt P14416). Kind of assay: Dopamine D2 receptor (DRD2) small molecule antagonists, cell-based qHTS assay (AID 1963595; active = well fitted inhibition curve with a large enough effect in the signal ratio in the repeat runs, with a control signal flat; the % refers to the signal ratio). In short, it runs like this: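 HEK293 cells stably expressing DRD2, preincubated with 0.1 mM Ro20-1724 and compounds 10 min, were stimulated with 200 nM NKH477 plus 12 nM quinpirole for 30 min at room temperature; cAMP measured by HTRF (665/620 nm).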

Values joined by “and” are separate entries in the source; they are usually repeats but may differ in a detail not shown here. Equal values may be shown once. Results filed as inconclusive are left out. The source holds several records for some structures; these can differ, active in one and inactive in another. Active and inactive are the calls of the source. Unless noted, calls come from the whole dose curve.

Chain of Gonadotropin-releasing hormone receptor (Homo sapiens) (P30968 whole entry, looked up): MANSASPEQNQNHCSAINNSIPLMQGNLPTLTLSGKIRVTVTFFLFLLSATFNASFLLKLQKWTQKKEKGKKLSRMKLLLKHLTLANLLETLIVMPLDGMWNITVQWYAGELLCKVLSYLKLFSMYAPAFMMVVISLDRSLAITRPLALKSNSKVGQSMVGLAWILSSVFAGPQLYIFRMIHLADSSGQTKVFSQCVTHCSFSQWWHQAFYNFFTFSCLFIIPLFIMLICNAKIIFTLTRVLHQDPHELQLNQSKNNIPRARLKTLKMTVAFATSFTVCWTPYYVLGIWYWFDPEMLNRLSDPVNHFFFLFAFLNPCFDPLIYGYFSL
Chain of 5-hydroxytryptamine receptor 2A (Homo sapiens) (P28223 whole entry, looked up): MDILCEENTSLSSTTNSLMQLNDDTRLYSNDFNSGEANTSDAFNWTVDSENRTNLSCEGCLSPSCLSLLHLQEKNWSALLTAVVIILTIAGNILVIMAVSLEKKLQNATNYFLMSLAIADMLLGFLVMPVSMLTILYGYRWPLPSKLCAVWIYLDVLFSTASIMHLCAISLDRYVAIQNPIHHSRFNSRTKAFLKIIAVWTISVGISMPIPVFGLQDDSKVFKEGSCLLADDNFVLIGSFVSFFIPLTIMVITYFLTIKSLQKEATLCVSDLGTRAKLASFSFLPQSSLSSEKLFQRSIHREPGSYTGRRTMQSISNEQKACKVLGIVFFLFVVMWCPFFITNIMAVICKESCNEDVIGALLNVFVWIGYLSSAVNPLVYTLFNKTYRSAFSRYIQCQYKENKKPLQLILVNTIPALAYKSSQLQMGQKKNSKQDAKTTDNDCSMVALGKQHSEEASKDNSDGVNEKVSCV
Chain of Muscarinic acetylcholine receptor M1 (Homo sapiens) (P11229 whole entry, looked up): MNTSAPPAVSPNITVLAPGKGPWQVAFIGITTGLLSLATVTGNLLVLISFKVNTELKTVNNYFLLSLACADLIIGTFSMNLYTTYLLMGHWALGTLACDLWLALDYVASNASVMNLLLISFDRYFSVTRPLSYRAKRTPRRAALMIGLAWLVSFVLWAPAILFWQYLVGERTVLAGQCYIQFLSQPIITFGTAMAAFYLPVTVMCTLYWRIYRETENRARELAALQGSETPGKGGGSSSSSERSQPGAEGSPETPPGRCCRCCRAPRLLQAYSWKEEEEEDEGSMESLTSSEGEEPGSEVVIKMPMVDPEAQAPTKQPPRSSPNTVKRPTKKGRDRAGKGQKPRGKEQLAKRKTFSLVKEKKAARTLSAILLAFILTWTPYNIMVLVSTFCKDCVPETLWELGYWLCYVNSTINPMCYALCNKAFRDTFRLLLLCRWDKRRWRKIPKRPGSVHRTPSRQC
Chain of D(2) dopamine receptor (Homo sapiens) (P14416 whole entry, looked up): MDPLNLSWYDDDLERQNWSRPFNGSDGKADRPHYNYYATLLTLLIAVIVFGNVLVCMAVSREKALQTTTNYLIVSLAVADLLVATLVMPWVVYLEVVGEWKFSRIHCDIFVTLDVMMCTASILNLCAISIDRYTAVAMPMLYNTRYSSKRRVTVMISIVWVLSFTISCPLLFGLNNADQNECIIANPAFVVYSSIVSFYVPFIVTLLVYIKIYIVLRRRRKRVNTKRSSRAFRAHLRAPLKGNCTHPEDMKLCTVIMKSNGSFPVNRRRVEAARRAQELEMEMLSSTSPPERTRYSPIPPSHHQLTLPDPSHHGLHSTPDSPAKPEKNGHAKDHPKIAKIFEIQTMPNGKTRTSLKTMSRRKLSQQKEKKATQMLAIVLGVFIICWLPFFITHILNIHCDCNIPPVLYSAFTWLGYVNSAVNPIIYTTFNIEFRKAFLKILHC
Chain of Beta-2 adrenergic receptor (Homo sapiens) (P07550 whole entry, looked up): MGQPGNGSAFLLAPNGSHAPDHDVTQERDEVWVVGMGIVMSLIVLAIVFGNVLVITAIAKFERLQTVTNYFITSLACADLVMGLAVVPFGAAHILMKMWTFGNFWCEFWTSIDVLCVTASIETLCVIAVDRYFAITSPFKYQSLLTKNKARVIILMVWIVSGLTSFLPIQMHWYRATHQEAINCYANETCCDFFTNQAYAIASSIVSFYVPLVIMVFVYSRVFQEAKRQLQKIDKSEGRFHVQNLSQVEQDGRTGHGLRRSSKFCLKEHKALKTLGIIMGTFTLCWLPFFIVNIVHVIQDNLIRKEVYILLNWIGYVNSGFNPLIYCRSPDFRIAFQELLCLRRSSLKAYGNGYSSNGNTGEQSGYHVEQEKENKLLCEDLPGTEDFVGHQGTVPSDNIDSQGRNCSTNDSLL

Turning to `ClC1(Cl)C2(Cl)C3(Cl)C4(Cl)C(Cl)(Cl)C5(Cl)C3(Cl)C1(Cl)C5(Cl)C24Cl` (centres undefined), the Potency entry in [1], in assay [2], in [3], in [4], in assay [5] and in assay [6] was “inactive” throughout. Further, the Potency entry in assay [7], in assay [8], in assay [9], in assay [10], in assay [11] and in [12] was “inactive” each time. Besides, the Potency result in assay [13], in [14], in assay [15], in assay [16] and in assay [17] was “inactive” throughout.
For the molecule `CCNc1nc(Cl)nc(NC(C)C)n1`, the Potency result in [1], in assay [2], in assay [3], in [4], in [5] and in [6] was “inactive” each time. Further, the Potency entry in assay [7], in assay [8], in [18], in assay [9], in assay [10] and in assay [11] was “inactive” in each case. The Potency entry in [12], in [13], in assay [14], in assay [15], in assay [17] and in assay [19] was “inactive” throughout.
Turning to `NCCc1ccc(O)cc1`, the Potency result in assay [1], in assay [3], in assay [4], in assay [5], in assay [6] and in assay [7] was “inactive” each time. Besides, the Potency result in assay [8], in assay [9], in assay [12], in [13], in assay [14] and in [15] was “inactive” throughout. Further, the Potency result in assay [16], in [17] and in [19] was “inactive” each time. The Potency in [2] is 29.8 µM (active); in assay [10], 4.17 µM (active) and inactive; in assay [11], 5.45 µM (active) and 8.49 µM (active).
For `CC(Br)C(=O)O` (centres undefined), the Potency entry in [1], in assay [2], in assay [3], in [4], in [5] and in [6] was “inactive” each time. For the same molecule, the Potency result in [7], in assay [8], in [18], in [9], in [11] and in assay [12] was “inactive” each time. The Potency entry in assay [13], in [14], in assay [15], in assay [16], in [17] and in assay [19] was “inactive” in each case.
Turning to `CC(C)Nc1ccc(Nc2ccccc2)cc1`, the Potency in assay [1] was 30.5 µM (active); in assay [2], 9.65 µM (active) and 24.3 µM (active); in assay [7], 28.8 µM (active) and 28.9 µM (active); in [8], 36.2 µM (active) and 45.8 µM (active); in [10], 11.8 µM (active) and 16.8 µM (active); in assay [12] it was 11.9 µM (active). Moreover, the Potency entry in [3], in [4], in assay [5], in [6], in [9] and in [11] was “inactive” in each case. The Potency result in assay [13] and in assay [16] was “inactive” in each case.
With `COP(=S)(OC)Oc1cc(Cl)c(Cl)cc1Cl`, the Potency result in assay [1], in [3], in assay [4], in assay [7], in [8] and in assay [18] was “inactive” each time. The Potency result in [10], in [11], in [12], in assay [13], in assay [14] and in [15] was “inactive” each time. Besides, the Potency entry in assay [16], in [17] and in assay [19] was “inactive” each time. Also, the Potency in assay [2] is 68.1 µM (active).
For `CN1CCC(N(Cc2ccccc2)c2ccccc2)CC1`, the Potency entry in assay [1], in assay [2], in [3], in assay [4], in assay [5] and in assay [6] was “inactive” in each case. Moreover, the Potency result in assay [7], in assay [8], in assay [18], in [9], in [11] and in [14] was “inactive” each time. The Potency entry in assay [15], in assay [16], in assay [17] and in assay [19] was “inactive” throughout. Also, the Potency is 2.59 µM (active) in assay [10] and 0.365 µM (active) in assay [12].
